Reference: PubChem BioAssay AID1851 (National Center for Advancing Translational Sciences (NCATS), 2009)
Among all 16,000 compounds or so, about 5,800 (36%) were called active. About 23% were inconclusive and are not listed. Some of the results follow. Values without a mark were called inactive. Calls follow the shape of the dose curve; as a rule, active = well fitted curve in the direction sought with a large enough effect; inconclusive = small, poorly fitted or top-dose-only effect, or effect the other way; inactive = no such curve, though single readings can be large or run the other way.

target: Cytochrome P450 2C19 (Homo sapiens) (UniProt P33261); test: Cytochrome panel assay with activity outcomes; details: recombinant CYP, pro-luciferin dealkylation, luminescence, p450-cyp2c19; series mostly up to 57.1 µM; activity, negative = inhibition: at the top concentration
% is scaled to controls: 0 for no effect and ±100 for the full control effect.

Cytochrome P450 2C19 (Homo sapiens), sequence (P33261 whole entry, looked up): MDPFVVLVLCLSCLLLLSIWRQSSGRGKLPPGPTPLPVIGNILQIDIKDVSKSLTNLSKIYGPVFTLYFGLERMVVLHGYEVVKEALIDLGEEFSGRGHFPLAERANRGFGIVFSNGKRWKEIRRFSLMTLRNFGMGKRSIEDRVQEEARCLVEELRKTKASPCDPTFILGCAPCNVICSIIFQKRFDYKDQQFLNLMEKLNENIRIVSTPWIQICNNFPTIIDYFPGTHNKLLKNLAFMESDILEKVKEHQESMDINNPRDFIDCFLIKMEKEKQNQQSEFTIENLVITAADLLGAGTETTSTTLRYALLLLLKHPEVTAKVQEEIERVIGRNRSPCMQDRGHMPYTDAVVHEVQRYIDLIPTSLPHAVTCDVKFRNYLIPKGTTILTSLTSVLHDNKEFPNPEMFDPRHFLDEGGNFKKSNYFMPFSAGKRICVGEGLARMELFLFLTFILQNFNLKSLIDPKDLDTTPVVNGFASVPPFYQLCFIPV

Row | Structure (SMILES) | AC50 | activity, negative = inhibition
1 | CNc1nc(C)cc(C)c1S(=O)(=O)c1ccc(C)cc1 | 0.631 µM (active) | –
2 | CCOC(=O)c1ccccc1OCc1cc(/C=N/n2cnnc2)ccc1OC | 0.794 µM (active) | –
3 | COC(=O)[C@@]1(Cc2ccccc2)[C@H]2c3cc(C(=O)N(C)C)n(Cc4c(CO)[nH]cc(C)c4=O)c3C[C@H]2CN1C(=O)c1ccccc1 | 3.16 µM (active) | –
4 | O=C(c1csnn1)N1CCC2(CCN(Cc3nccs3)CC2)CC1 | – | 5.37%
5 | O=C(CSCc1cccc(Br)c1)N/N=C/c1ccc2c(c1)OCO2 | 11.2 µM (active) | –
6 | CC(C)[C@](N)(C(=O)O)c1ccccc1 | – | 11.6% [at 11.4 µM]
7 | C[C@@H]1O[C@H]2C3=C(C(=O)[C@H]4O[C@@H]4[C@H]3O)[C@@H]1[C@@H]1[C@@H](C)OC=C3[C@H](O)[C@H]4O[C@@H]4/C(=N\OCc4ccccc4)[C@]312 | 0.631 µM (active) | –
8 | O=C1Nc2ccccc2Nc2ncccc21 | – | -12.3%
9 | Cc1ccc(C(=O)c2cn[nH]c2-c2cc(Cl)ccc2O)cc1 | 0.708 µM (active) | –
10 | COCCNC(=O)CSc1ncnc2sccc12 | – | -22.8%
11 | O=C(N/N=C/c1ccc(O)cc1)c1ccc(COc2cc(Cl)ccc2Cl)o1 | 4.47 µM (active) | –
12 | Cc1nn(Cc2ccccc2Cl)c(C)c1NC(=O)CCCn1nc(C)c([N+](=O)[O-])c1C | – | -20.6%
13 | Cc1ccc2nc(SCc3nc4c(cnn4-c4ccccc4)c(=O)[nH]3)[nH]c2c1 | 4.47 µM (active) | –
14 | Cc1cccc(CSCCNC(=O)c2ccc(N(C)S(=O)(=O)c3ccccc3)cc2)c1 | 1.12 µM (active) | –
15 | CO[C@H]1C[C@@H](O[C@@H]2[C@H](C)[C@H](O[C@@H]3O[C@@H](C)C[C@@H](N(C)C)[C@@H]3O)[C@H](C)C[C@]3(CO3)C(=O)[C@H](C)[C@H](O)[C@H](C)[C@H](C)OC(=O)[C@@H]2C)O[C@@H](C)[C@H]1O | – | -29.6% [at 25.6 µM]
16 | CC(=O)NCCNc1ncnc2ccc(-c3ccoc3)cc12 | – | 2.38%
17 | CCOC(=O)N1CCN(C(=O)CSCc2nc(-c3ccccc3F)oc2C)CC1 | 31.6 µM (active) | –
18 | C#CCOC(=O)Nc1ccc(=O)n(Cc2c(Cl)cccc2Cl)c1 | 1.58 µM (active) | –
19 | Cn1c(=O)c(-c2ccc(F)c(F)c2)nc2cncnc21 | – | -43.5%
20 | CCn1c(-c2ccccc2Cl)nn(CC(=O)Nc2ccccc2OC)c1=S | 0.891 µM (active) | –
21 | COc1ccc(CC(=O)NCc2ccccn2)cc1OC | 28.2 µM (active) | –
22 | CCc1nn(C)c(-c2n[nH]c(=S)n2N)c1Cl | – | -20.1%

Row | Structure (SMILES) | AC50 | activity, negative = inhibition
23 | Nc1ccc(O)c(C(=O)O)c1 | 5.01 µM (active) | –
24 | Cc1ccc(S(=O)(=O)N2CCN(S(C)(=O)=O)C2)cc1 | 11.2 µM (active) | –
25 | O=[N+]([O-])c1cc(C(F)(F)F)ccc1NCCCCNS(=O)(=O)c1ccc2ccccc2c1 | 1.78 µM (active) | –
26 | CC(=O)C1=NOC(CNC(=O)c2c(-c3ccccc3Cl)noc2C)C1 (centres undefined) | 11.2 µM (active) | –
27 | Cn1cc[nH]c1=S | – | -32.6% [at 25.6 µM]
28 | Cc1ccc(-c2noc(-c3cc4ccccc4oc3=O)n2)cc1 | – | -22.9%
29 | COc1ccc(-c2ccc(=O)n(CC(=O)Nc3nnc(C(C)C)s3)n2)cc1OC | – | -29.9%
30 | CCC/C=C(\CCC)C(NC(=O)c1cccs1)c1ccc(C(F)(F)F)cc1 (centres undefined) | 0.316 µM (active) | –
31 | CC(C)=CCc1c(C)nc2ccccc2c1C(=O)O | – | -28.7%
32 | C[C@@H](C(=O)Cc1ccc2ccccc2c1)[C@@H]1C[C@@]1(C)[C@@H](NP(=O)(c1ccccc1)c1ccccc1)c1ccccc1 | – | -26.1%
33 | COC(=O)[C@@]1(Cc2ccc(OC)cc2)[C@H]2c3cc(C(=O)N4CCCC4)n(CCc4c[nH]c5ccc(O)cc45)c3C[C@H]2CN1C(=O)c1ccccc1 | 10 µM (active) | –
34 | Cc1ccc(OCC(=O)N2CCN(c3ccc([N+](=O)[O-])c(N4CCOCC4)c3)CC2)cc1 | 14.1 µM (active) | –
35 | O=C(Oc1ccccc1N1C(=O)C2CCCCC2C1=O)c1ccccc1 (centres undefined) | 25.1 µM (active) | –
36 | CO/N=C(/CNC(=O)c1ccc(Cl)cc1Cl)c1ccc(Cl)cc1 | 0.398 µM (active) | –
37 | O=C(COc1ccc(Cl)cc1)NCCC1=CCCCC1 | 3.98 µM (active) | –
38 | NS(=O)(=O)c1cc(C(=O)O)c(O)c2ccccc12 | – | -24.4% [at 11.4 µM]
39 | Nc1ccc(S(=O)(=O)Nc2ncccn2)cc1 | – | 25.6% [at 25.6 µM]
40 | CCn1c(SCC(=O)Nc2ccccc2C(=O)OC)nnc1-c1ccc(N)cc1 | 0.178 µM (active) | –
41 | CCOC(=O)C(NC(C)=O)C(=O)O (centres undefined) | – | -5.2%
42 | CCOC(=O)C1=C(C)NC(=O)N[C@@H]1c1coc2cc(C)cc(C)c2c1=O | – | -27.2% [at 11.4 µM]
43 | CN(C)Cc1ccc(O)c(CN(C)C)n1 | – | -0.0983% [at 11.4 µM]
44 | O=S(=O)(c1ccccc1)N1CCC2(CCCN(c3cccc(-c4ccccc4)c3)C2)CC1 | – | -6.1%

Row | Structure (SMILES) | AC50 | activity, negative = inhibition
45 | CN1CCN(c2ncc3nc(-c4cccs4)c(=O)n(C[C@H]4CCCO4)c3n2)CC1 | – | -16.1%
46 | CN(C)c1ccc(-c2cc(-n3ccnc3)ncn2)cc1 | 7.94 µM (active) | –
47 | Cn1nc(C(=O)NC2CCCCC2)c2ccccc2c1=O | – | -26%
48 | c1cncc(-c2cc(-c3cc(-c4cccnc4)n[nH]3)[nH]n2)c1 | – | -4.18% [at 11.4 µM]
49 | CC(C)Oc1ccc2ccccc2c1C=O | 10 µM (active) | –
50 | C=CCn1c(Cc2c[nH]c3ccccc23)nnc1SCC(=O)NCc1ccccc1 | 25.1 µM (active) | –
51 | CC(C)NC(=O)c1ccc(-c2cccc(C(F)(F)F)c2)o1 | 7.08 µM (active) | –
52 | O=C(CN1C(=O)c2ccccc2S1(=O)=O)Nc1ccccc1 | – | -22%
53 | OC1CC2CC[C@H](C1)N2CCCN1c2ccccc2Sc2ccc(Cl)cc21 (some centres undefined) | – | -19.5% [at 11.4 µM]
54 | CCOc1ccc(-c2nnn(CC(=O)Nc3cc(OC)ccc3OC)n2)cc1OCC | 5.62 µM (active) | –
55 | COc1cc(OC)c(C(=O)CCCCN2CCC3(CC2)NC(=O)NC3=O)cc1NS(=O)(=O)c1ccc(C(F)(F)F)cc1 | – | 25.1%
56 | CC1(C)C(=O)C(c2ccccc2)=C2CN3C(=O)N(CCc4ccccc4)C(=O)C3(Cc3ccccc3)C=C21 (centres undefined) | – | -37.3%
57 | CN(C)Cc1ccccc1-c1nc(N2CCOCC2)c2ccccc2n1 | – | 30.7%
58 | CCCCOC(=O)Nc1ccc(C)c(Cl)c1 | 2 µM (active) | –
59 | Cn1c(SC2=CS(=O)(=O)c3ccccc32)nc2ccccc21 | 17.8 µM (active) | –
60 | Cc1noc(NS(=O)(=O)c2cccc3c(N(C)C)cccc23)c1C | – | -5.75%
61 | Cc1cc(NC(=O)CCN2C(=O)C3C4CCC(C4)C3C2=O)c(C)cc1Br (centres undefined) | 11.2 µM (active) | –
62 | Oc1ccc(/C=N/NC(=S)NCc2ccco2)cc1 | 10 µM (active) | –
63 | Cc1ccc(CNCC(O)(c2ccc(F)cc2)c2ccc(F)cc2)cc1 | 11.2 µM (active) | –
64 | Nc1[nH]c(=O)nc2c1ncn2[C@H]1O[C@@H](CO)[C@@H](O)[C@@H]1O | – | 25.3% [at 11.4 µM]
